Rows were chosen to be rich in hits. Some 19% of all compounds tested hit in one or more screens of this group.
DT40 TDP1 CPT = growth inhibition of DT40 Tdp1-/-;hTDP1 cells with camptothecin (screen for TDP1 inhibitors); 420,000 tested, 12% active; chicken DT40 Tdp1-/-;hTDP1 cells + 20 nM CPT, ATP luminescence, 48 h; Potency, µM (highest dose often 46.2 µM), without a hit: top-dose activity change, negative = growth inhibition, hits mostly inhibitors; AID 686979; also: potency is read from the fitted curve at half-maximal effect; nearly all actives have a fitted effect of over 55% in size
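Chicken DT40 Tdp1-/- cells complemented with human TDP1, 400 cells/well, exposed to compounds plus 20 nM camptothecin for at least 48 h at 37 C; viability read as ATP content by CellTiter-Glo luminescence.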
HT1080 IDH1KD tx = HT-1080 IDH1 knockdown cell toxicity (counter line); HT-1080 IDH1 knockdown viability, ATP luminescence, 48 h; Potency, µM (highest dose often 46.1 µM), inactives show at the highest dose activity, negative = toxicity, actives largely listed as cytotoxic; 360,000 tested, 2% active; AID 686971;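 also: potency is read from the fitted curve at half-maximal effect; 0% = DMSO wells and -100% = cell-free medium wells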
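IDH1KD HT-1080 cells, 750/well, RPMI + 5% FBS; compound pinned after 2 h settling; 48 h, 37 °C; CellTiter-Glo luminescence; % activity normalised to DMSO and no-cell wells; curves fitted, classed by r2 and efficacy.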
IL-1B inflam inh = blocks inflammasome-driven IL-1 beta release | THP-1 LPS/ATP IL-1B secretion, AlphaLISA, 16 h; stronger effect = lower value | activity change, % at 57.5 µM | 360,000 tested, 4.7% active | AID 743279; in the data active = activity change below about -50%; inconclusive = mostly about -30% to -49%
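Secreted IL-1B measured by AlphaLISA bead assay after 16 h compound exposure of THP-1 cells; compounds (final up to 57.5 uM) added 1 h before LPS (250 ng/mL) and ATP (1.25 mM) stimulation; lower signal means less secretion.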
HT1080-NT tox = kills 2HG-producing HT-1080-NT fibrosarcoma cells | HT-1080-NT fibrosarcoma viability, CellTiter-Glo ATP luminescence, 48 h | Potency, µM (titrated, usually from 46.1 µM), without a hit: at the highest dose activity, negative = less viability, hits mostly cytotoxic | 360,000 tested, 1.6% active;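 also: NT is the 2HG producing partner of a matched IDH1 knockdown line; potency is read from the fitted curve at half-maximal effect; 0% = DMSO-treated cells and -100% = media-only wells without cells; nearly all actives have a fitted effect of over 55% in size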
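Viability by CellTiter-Glo luminescence after 48 h compound exposure at 37C of HT-1080-NT cells (750/well, RPMI, 5% FBS). % activity scaled between DMSO wells and medium-only wells, then curve-fitted and categorized by curve class.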
TDP1 cell noCPT = qHTS for Inhibitors of human tyrosyl-DNA phosphodiesterase 1 (TDP1): qHTS in cells in absence of CPT. 420,000 tested, 15% active. DT40 Tdp1-/- hTDP1 cells, no CPT, ATP luminescence, 48 h. AID 686978, 2013. Potency, µM (top dose mostly 46.2 µM), for the others: at the top dose activity change, negative = growth inhibition, usual class: inhibitors; also: potency is read from the fitted curve at half-maximal effect; nearly all actives have a fitted effect of over 55% in size
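No-CPT arm: Tdp1-/-;hTDP1 DT40 cells (400/well) plus compounds, incubated ≥48 hr at 37 °C. Readout CellTiter-Glo luminescence.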
* hit, by the source's call; ? = inconclusive; · = no result given; ! = not active in a repeat; [ ] = remark or other dose. Unless noted, calls follow the shape of the dose curve; as a rule, active = well fitted curve in the direction sought with a large enough effect; inconclusive = small, poorly fitted or top-dose-only effect, or another doubt; inactive = no such curve, though single readings can be large; an effect the other way counts as inactive or inconclusive. Unless noted, % is scaled to controls: 0 for no effect and ±100 for the full control effect.

SMILES	DT40 TDP1 CPT	HT1080 IDH1KD tx	IL-1B inflam inh	HT1080-NT tox	TDP1 cell noCPT
COc1ccc(OC)c(S(=O)(=O)Nc2ccc(O)c3ccccc23)c1	2.1µM*	?	160	23µM*	3.3µM*
CC(=O)N(C(C)=O)c1ncc2c([nH]c3ccccc32)c1C#N	?	7.1µM*	-6	11µM*	?
CCOC(=O)c1cc(-c2ccccc2)sc1NC(=O)COC(=O)c1cccc(S(N)(=O)=O)c1	?	?	-11	-21%	10µM*
CCN(CC)C(=O)CSc1nc2sc3c(c2c(=O)n1CCOC)CCC3	10%	2%	6	10%	-25%
COc1cccc(C(=O)Nc2nc3ccc(S(=O)(=O)N4CCCC4)cc3s2)c1	4.6µM*	·	·	·	5.2µM*
Cc1cnc(NC(=O)Cc2ccc(C)c(C)c2)s1	4%	-23%	27	?	?
N#Cc1ccc2c(=O)n(-c3ccccc3)sc2c1	3.3µM*	-4%	24	9%	2.6µM*
N#Cc1ccccc1Sc1ccccc1C(=O)Nc1ccc2ccccc2c1	-22%	-18%	-22	-13%	?
OC1c2c(F)cccc2N=C2CCCCCN21 (stereo unspecified)	?	6%	0	8%	?
CC(=O)c1ccc(NC(=O)c2sc(-n3nc(C)c(Cc4ccc5c(c4)OCO5)c3C)nc2C)cc1	16µM*	·	·	·	16µM*
Cc1nnc(C(C)C)n1C1C[C@H]2CC[C@@H](C1)N2CC[C@H](NC(=O)C1CCC(F)(F)CC1)c1ccccc1 (stereo partly specified)	-4%	·	·	·	-9%
COc1ccc(O)c(/C=N/NC(=S)Nc2cccc(S(=O)(=O)N(C)C)c2)c1	6.5µM*	?	-63*	-18%	6.5µM*
COc1ccc2[nH]c3c(NCCN(C(C)C)C(C)C)ncnc3c2c1	16µM*	-20%	-57*	-27%	18µM*
CCCN(C(=O)c1ccc2c(=O)n3c(nc2c1)CCCCC3)c1cccc(Cl)c1	?	·	·	·	16µM*
COC(=O)CCCNC(=O)c1ccc(S(=O)(=O)NCc2ccco2)cc1	-20%	12%	11	5%	-5%
CCOc1ccc(NC(=O)c2c(NC(=O)CNCCN3CCOCC3)sc3c2CCC3)cc1	?	-23%	-11	-4%	15µM*
CCNc1nn2ccccc2c1/C=C(\C#N)C(=O)OCC	?	4%	-21	3%	16µM*
CCN1C(=O)/C(=C\c2nc3ccccc3c(=O)n2CC)c2ccccc21	16µM*	-25%	-86*	-16%	29µM*
COc1ccc2nc(/N=C(\N)NC(=O)N3c4ccccc4Sc4ccccc43)nc(C)c2c1	13µM*	-12%	4	7%	16µM*
COc1ccc(-c2csc(C(C)(O)c3cccc(F)c3)n2)cc1OC (stereo unspecified)	23µM*	-19%	-9	-7%	15µM*
Cc1ccc(S(=O)(=O)N2CC3(O)CN(C(=O)OC(C)C)N(C(=O)OC(C)C)CC3(OC(=O)NC3CC3)C2)cc1 (stereo unspecified)	?	18%	-21	13%	?
O=[N+]([O-])c1ccc(/C=C/C2=NN(c3ccccc3)C(c3ccco3)C2)o1 (stereo unspecified)	?	?	-4	-15%	?
NNC(=O)c1cnn(-c2ccccc2)c1-n1cccc1	3%	?	12	?	-12%
CSCC[C@H](NC(=O)[C@@H]1CSC2c3ccccc3C(=O)N21)C(=O)NCc1ccco1 (stereo partly specified)	-13%	20%	4	11%	0%
c1ccc(Cn2nnc3c(N4CCCCCC4)ncnc32)cc1	?	-25%	-12	-22%	16µM*
SMILES	DT40 TDP1 CPT	HT1080 IDH1KD tx	IL-1B inflam inh	HT1080-NT tox	TDP1 cell noCPT
CCOC(=O)c1ccc(NC(=O)CSc2nc3cccnc3n2C)cc1	?	?	-19	-14%	21µM*
Cc1cc(C)c(C)c(OCC(=O)Nc2ccc(S(=O)(=O)Nc3nc(C)cc(C)n3)cc2)c1	-4%	·	·	·	0%
CN(C)c1cccc(C(=O)NCC2Cc3cccc(-c4cncnc4)c3O2)c1 (stereo unspecified)	-8%[9.04 µM]	·	·	·	-26%
COc1ccc(CCNS(=O)(=O)c2ccc(N3CCCC3=O)cc2)cc1	21µM*	-6%	-3	-8%	21µM*
CC(=O)c1ccc(NC(=O)CSc2nnc(NC(=O)c3ccco3)s2)cc1	-6%	2%	-10	5%	-3%
CN(C)S(=O)(=O)c1cccc(NC(=S)N/N=C/c2ccc(O)c(O)c2O)c1	?	-2%	-13	-1%	16µM*
CN(C)C(=O)c1cccc(-c2cnc3c(NC=O)cc(-c4ccccc4Cl)cn23)c1	2.6µM*	?	-53*	-12%	5.2µM*
CC(=O)c1c(C)[nH]c(C(=O)OCC(=O)Nc2sc3c(c2C#N)CCC(C)C3)c1C (stereo unspecified)	?	26µM*	13	-9%	23µM*
COc1ccc(-c2nc3ccc(Br)cn3c2Cc2ccsc2)cc1OC	?	-19%	1	-18%	?
O=C(NCC(c1cccnc1)N1CCc2ccccc21)c1ccc(Cl)cc1 (stereo unspecified)	10µM*	·	·	·	12µM*
Cc1ccc(S(=O)(=O)C2(C(=O)NC3CCCCC3)CC2)cc1	-20%	7%	0	15%	26%
CCC(C)(C)C1CCC2(CC1)NC(=O)N(CC(=O)N1CCN(S(=O)(=O)c3cc(C)ccc3C)CC1)C2=O (stereo unspecified)	?	0%	14	3%	?
N#Cc1c(NC(=O)CSc2ncn[nH]2)sc2c1CCCC2	?	-9%	29	-24%	?
Clc1ccc(-c2csc(=Nc3ccccc3)n2Cc2ccc3c(c2)OCO3)cc1	21µM*	·	·	·	10µM*
CC1=C(C(=O)OCCCCCl)C(c2cc3c(cc2Br)OCO3)NC(=O)N1 (stereo unspecified)	-27%	-9%	-18	-16%	?
Cn1c(=O)n(-c2cccc(Cl)c2)c(=O)c2sc3ccccc3c21	-2%	·	·	·	?
CC(C)CCN(C(=O)CCCSc1nc2ccccc2[nH]1)c1c(N)n(Cc2ccccc2)c(=O)[nH]c1=O	-21%	-8%	-97*	1%	-22%
O=C(NNC(=O)C1CCN(C(=O)Nc2ccccc2)CC1)c1ccc([N+](=O)[O-])cc1	-5%	1%	11	0%	-10%
Cc1cccc(NC(=S)N(c2ccccc2)C(C)C)c1C	?	6%	6	8%	?
COc1ccccc1NC(=O)c1cc(-c2ccc(C)o2)nc2ccccc12	?	11%	0	0%	?
